PubChem BioAssay (Tox21)
Records with an inconclusive call do not appear. A structure can be active in one record and inactive in another. The source made the active and inactive calls. Unless noted, calls come from the whole dose curve; as a rule, active = well fitted curve in the direction sought with a large enough effect in the repeat runs; inconclusive = weak or mixed curves; inactive = no such curve, though single readings can be large; an effect the other way counts as inactive or inconclusive.

How the values were obtained:
[1] = biological target: Thyrotropin receptor (Homo sapiens) (UniProt P16473); test: qHTS assay to identify small molecule antagonists of the thyroid stimulating hormone receptor (TSHR) signaling pathway (AID 1259385; calls by dose curve; note: nearly all actives have a fitted effect of over 20% in size)
How it was run: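 TSHR-HEK293 cells (800/well) plated 18 h, then compounds with Ro20-1724 and TSH at 1.5 ng/mL final, 30 min at room temperature. cAMP quantified by HTRF (cAMP-d2/anti-cAMP-cryptate, 1 h); 15 concentrations in triplicate.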

[2] = qHTS assay to identify small molecule agonists of the estrogen receptor alpha (ER-alpha) signaling pathway in the presence of an antagonist - cell viability counter screen (AID 1259386);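 note: series mostly up to about 92 µM; cells exposed to compounds for 22 h at 37 °C before the viability read; nearly all actives have a fitted effect of over 30% in size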
How it was run: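 Steps: 5-day stripped-FBS culture; seed and incubate 24hr; add ICI-182,780 (10.0nM final); pin 15-point compound titration; incubate 22hr at 37C; add CellTiter-Fluor at 21hr; read fluorescence.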

[3] = biological target: Progesterone receptor (Homo sapiens) (UniProt P06401); test: qHTS assay to identify small molecule agonists of the progesterone receptor (PR) signaling pathway (AID 1346784; calls by dose curve; note: nearly all actives have a fitted effect of over 30% in size)
How it was run: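 PR-UAS-bla HEK 293T cells carrying a UAS-driven beta-lactamase reporter were seeded in medium with 2% charcoal-stripped FBS, preincubated 6 hr at 37C, then exposed to compounds in DMSO for 16 hr; agonism was read by LiveBLAzer B/G FRET fluorescence.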

[4] = biological target: Progesterone receptor (Homo sapiens) (UniProt P06401); test: qHTS assay to identify small molecule antagonists of the progesterone receptor (PR) signaling pathway (AID 1346795; active = well fitted inhibition curve with a large enough effect in the signal ratio in the repeat runs, not every such curve was filed as active; the % refers to the signal ratio; note: potency is the fitted concentration of half-maximal effect)
How it was run: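 PR-UAS-bla HEK293T cells carrying a UAS-driven beta-lactamase reporter were plated in medium with 2% charcoal-stripped FBS and rested 6 hr at 37C. Compounds were added with 1 nM R5020 (final) for 16 hr, then FRET substrate loaded 2 hr at room temperature.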

[5] = qHTS assay to identify small molecule antagonists of the progesterone receptor (PR) signaling pathway - cell viability counter screen (AID 1346798); note: series mostly up to about 92 µM; nearly all actives have a fitted effect of over 50% in size
How it was run: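 PR-UAS-bla HEK293T cells in medium with 2% charcoal-stripped FBS were treated with compounds plus R5020 for 16 hr at 37C. Cell viability was then read by CellTiter-Glo luminescence after 30 min at room temperature in the same wells.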

[6] = qHTS assay to identify small molecule antagonists of the TGF-beta/Smad signaling pathway - cell viability counter screen (AID 1346824); note: nearly all actives have a fitted effect of over 50% in size
How it was run: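 SBE-bla HEK 293T cells, incubated overnight, then compound plus 0.25 ng/mL TGF-beta1 (stock added) for 5 hr at 37 C. Viability was read in the same wells by CellTiter-Glo luminescence after 30 min at room temperature.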

[7] = qHTS assay to identify small molecule agonists of the TGF-beta/Smad signaling pathway (AID 1346859; active = well fitted activation curve with a large enough effect in the signal ratio in the repeat runs, not every such curve was filed as active; the % refers to the signal ratio; note: series mostly up to about 77 µM)
How it was run: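 HEK 293T cells stably carrying a beta-lactamase reporter driven by the Smad binding element were seeded overnight, exposed to DMSO-dissolved compounds for 5 hr at 37 C, 5% CO2, then loaded with FRET substrate for 2 hr at room temperature.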

[8] = biological target: Thyrotropin-releasing hormone receptor (Homo sapiens) (UniProt P34981); test: qHTS assay to identify small molecule antagonists of the thyrotropin-releasing hormone receptor (TRHR) signaling pathway (AID 1346877; active = well fitted inhibition curve with a large enough effect in the repeat runs, not every such curve was filed as active; note: series mostly up to about 51 µM)
How it was run: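 Human TRHR in HEK293 cells; inhibition of the intracellular calcium rise triggered by 1 nM TRH was followed by fluorescence over 3 min. Compounds were run at 15 concentrations, three replicates each.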

[9] = biological target: Thyrotropin-releasing hormone receptor (Homo sapiens) (UniProt P34981); test: qHTS assay to identify small molecule agonists of the thyrotropin-releasing hormone receptor (TRHR) signaling pathway (AID 1346891; calls by dose curve; note: series mostly up to about 58 µM)
How it was run: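 TRHR-expressing HEK293 cells were plated 18 h at 37 °C/5% CO2, loaded with calcium dye 2 h at 37 °C, then given compound in DMSO; fluorescence was read kinetically for 3 min at 1 s intervals.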

[10] = Human pregnane X receptor (PXR) small molecule agonists, qHTS cell viability counter screen (AID 1346977); note: nearly all actives have a fitted effect of over 50% in size
How it was run: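 PXR-Luc HepG2 cells in medium with 5% charcoal-stripped FBS were pre-incubated 5hr, then exposed to compounds for 24hr at 37C. Viability was read in the same wells by CellTiter-Fluor fluorescence, reagent added after 23hr with a 1hr incubation.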

[11] = Caspase-3/7 induction in HepG2 cells by small molecules, qHTS assay (AID 1346978); note: nearly all actives have a fitted effect of over 15% in size
How it was run: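 Wild-type HepG2 cells, 2,000/well, settled 5 hr at 37 C and 5% CO2, then compound-treated for 17 hr; caspase-3/7 activity read by luminescent Caspase-Glo 3/7 after 30 min at room temperature.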

[12] = Caspase-3/7 induction in CHO-K1 cells by small molecules, qHTS cell viability counter screen (AID 1346979); note: nearly all actives have a fitted effect of over 35% in size
How it was run: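 Wild-type CHO-K1 cells were seeded at 1,500 per well, rested 5hr at 37 C, then exposed to compounds in DMSO. After 16hr, CellTiter-Fluor reagent was added and fluorescence read 1hr later as the viability measure.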

[13] = Caspase-3/7 induction in CHO-K1 cells by small molecules, qHTS assay (AID 1346980); note: nearly all actives have a fitted effect of over 15% in size
How it was run: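 Wild-type CHO-K1 cells exposed to compounds for 17hr at 37 C, 5% CO2. Caspase-3/7 activity then measured by Caspase-Glo 3/7 luminescence after 30min at room temperature.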

[14] = Caspase-3/7 induction in HepG2 cells by small molecules, qHTS cell viability counter screen (AID 1346981); note: series mostly up to about 92 µM; nearly all actives have a fitted effect of over 30% in size
How it was run: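 The parent HepG2 line is plated at 2,000 cells per well and rested 5 hr before compound pinning from DMSO stocks. Following a 16-hr treatment at 37 C, a fluorogenic live-cell substrate (CellTiter-Fluor) reports viability after 1 hr.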

[15] = biological target: Nuclear receptor subfamily 1 group I member 2 (Homo sapiens) (UniProt O75469); test: Human pregnane X receptor (PXR) small molecule agonists, qHTS assay (AID 1346982); note: nearly all actives have a fitted effect of over 35% in size; note: potency is the fitted concentration of half-maximal effect
How it was run: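 After plating in 5% charcoal-stripped FBS and a 5 hr rest, PXR-Luc HepG2 cells received compounds in DMSO. Following 24 hr at 37 C, ONE-Glo was added and light output read.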

[16] = qHTS assay to identify small molecule agonists of the TGF-beta/Smad signaling pathway - cell viability counter screen (AID 1346829); note: top concentration of the series differs between compounds; nearly all actives have a fitted effect of over 45% in size
How it was run: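 Cytotoxicity counter screen: CellTiter-Glo luminescence (30 min, room temperature) measured in the SBE-bla HEK 293T reporter wells after 5 hr compound treatment at 37 C and the 2 hr substrate step.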

[17] = qHTS assay to identify small molecule agonists of the progesterone receptor (PR) signaling pathway - cell viability counter screen (AID 1346799; calls by dose curve; note: nearly all actives have a fitted effect of over 45% in size; note: potency is the fitted concentration of half-maximal effect)
How it was run: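 PR-UAS-bla HEK293T cells, 3,000 per well in medium with 2% charcoal-stripped FBS, were preincubated 6 hr at 37C, then exposed to compounds for 16 hr; viability was read as CellTiter-Glo luminescence after 30 min at room temperature.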

[18] = biological target: Nuclear receptor subfamily 1 group I member 2 (Rattus norvegicus) (UniProt Q9R1A7); test: Rat pregnane X receptor (rPXR) activation by small molecules, qHTS assay (AID 1346983); details: rPXR luciferase reporter cells, One-Glo luminescence, 24 h; stronger effect = higher value; note: nearly all actives have a fitted effect of over 20% in size
How it was run: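 Cell-based rPXR activation assay: rPXR cells, 2,000 per well, rested 5hr at 37 C, then exposed to compounds in DMSO for 24 hr at 37 C. Luciferase activity read by One-Glo luminescence after 30 min at room temperature.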

[19] = biological target: Nuclear receptor subfamily 1 group I member 2 (Homo sapiens) (UniProt O75469); test: CYP3A4 induction through human pregnane X receptor (PXR) by small molecules, qHTS assay (AID 1346984); note: nearly all actives have a fitted effect of over 40% in size; note: potency is the fitted concentration of half-maximal effect
How it was run: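 Human PXR activation is tracked via CYP3A4 promoter-luciferase in DPX-2 (HepG2) cells. Compounds treat cells for 24hr at 37C, and luminescence is read after One-Glo.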

[20] = biological target: Nuclear receptor subfamily 1 group I member 2 (Homo sapiens) (UniProt O75469); test: Human pregnane X receptor (PXR) activation by small molecules, qHTS assay (AID 1346985); note: nearly all actives have a fitted effect of over 40% in size
How it was run: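 DPX-2 cells (HepG2 co-transfected with a PXR response element and a CYP3A4-promoter luciferase construct) were seeded at 2,000 per well, rested 5 hr at 37C, then exposed to DMSO-dissolved compounds for 24 hr. Activation was read as luciferase luminescence.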
% is set by controls: 0 for no effect and ±100 for the full control effect.

Thyrotropin receptor (Homo sapiens), sequence (P16473 whole entry, looked up): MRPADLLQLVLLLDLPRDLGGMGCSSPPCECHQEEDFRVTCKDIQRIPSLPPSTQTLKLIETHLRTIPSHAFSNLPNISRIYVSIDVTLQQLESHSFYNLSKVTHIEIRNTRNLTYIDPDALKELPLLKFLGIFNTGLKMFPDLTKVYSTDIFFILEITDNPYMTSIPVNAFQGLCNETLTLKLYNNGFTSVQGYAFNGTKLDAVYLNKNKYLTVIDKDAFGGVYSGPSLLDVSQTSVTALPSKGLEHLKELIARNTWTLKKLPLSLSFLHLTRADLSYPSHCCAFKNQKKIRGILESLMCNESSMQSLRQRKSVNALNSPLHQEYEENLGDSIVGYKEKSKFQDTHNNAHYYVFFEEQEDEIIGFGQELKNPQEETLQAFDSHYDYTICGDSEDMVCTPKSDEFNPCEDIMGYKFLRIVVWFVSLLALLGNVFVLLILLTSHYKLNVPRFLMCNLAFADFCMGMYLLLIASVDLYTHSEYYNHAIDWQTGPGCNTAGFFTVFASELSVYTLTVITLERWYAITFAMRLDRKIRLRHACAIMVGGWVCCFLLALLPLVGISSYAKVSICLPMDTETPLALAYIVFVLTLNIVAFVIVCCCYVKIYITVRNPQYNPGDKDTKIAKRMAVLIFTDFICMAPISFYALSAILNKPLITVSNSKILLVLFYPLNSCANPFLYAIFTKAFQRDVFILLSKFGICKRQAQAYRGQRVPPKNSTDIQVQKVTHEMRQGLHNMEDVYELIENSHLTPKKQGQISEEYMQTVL
Progesterone receptor (Homo sapiens), sequence (P06401 whole entry, looked up): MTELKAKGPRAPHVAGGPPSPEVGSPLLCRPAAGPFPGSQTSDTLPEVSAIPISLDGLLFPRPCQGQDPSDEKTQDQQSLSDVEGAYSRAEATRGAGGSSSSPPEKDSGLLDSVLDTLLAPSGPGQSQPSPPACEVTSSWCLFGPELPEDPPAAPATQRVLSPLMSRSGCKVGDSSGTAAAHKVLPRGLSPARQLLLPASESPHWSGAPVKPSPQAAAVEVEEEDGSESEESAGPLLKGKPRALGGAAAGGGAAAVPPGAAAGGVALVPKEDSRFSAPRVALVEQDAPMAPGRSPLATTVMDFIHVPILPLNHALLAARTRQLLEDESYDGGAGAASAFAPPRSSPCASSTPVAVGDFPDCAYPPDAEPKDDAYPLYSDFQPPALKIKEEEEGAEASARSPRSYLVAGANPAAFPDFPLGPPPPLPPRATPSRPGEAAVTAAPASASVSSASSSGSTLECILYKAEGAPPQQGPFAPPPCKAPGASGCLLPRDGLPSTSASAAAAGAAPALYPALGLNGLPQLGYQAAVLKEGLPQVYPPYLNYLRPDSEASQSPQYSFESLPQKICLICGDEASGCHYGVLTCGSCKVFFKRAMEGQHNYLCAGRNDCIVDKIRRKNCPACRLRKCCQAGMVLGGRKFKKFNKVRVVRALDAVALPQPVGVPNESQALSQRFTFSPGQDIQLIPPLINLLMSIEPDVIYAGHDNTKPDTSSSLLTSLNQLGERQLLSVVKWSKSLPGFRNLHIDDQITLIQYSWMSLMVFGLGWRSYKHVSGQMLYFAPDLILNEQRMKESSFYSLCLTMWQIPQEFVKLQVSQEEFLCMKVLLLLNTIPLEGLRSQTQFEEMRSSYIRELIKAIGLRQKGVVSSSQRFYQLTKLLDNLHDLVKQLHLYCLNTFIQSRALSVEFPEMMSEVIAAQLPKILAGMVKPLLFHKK
Nuclear receptor subfamily 1 group I member 2 (Homo sapiens), sequence (O75469 whole entry, looked up): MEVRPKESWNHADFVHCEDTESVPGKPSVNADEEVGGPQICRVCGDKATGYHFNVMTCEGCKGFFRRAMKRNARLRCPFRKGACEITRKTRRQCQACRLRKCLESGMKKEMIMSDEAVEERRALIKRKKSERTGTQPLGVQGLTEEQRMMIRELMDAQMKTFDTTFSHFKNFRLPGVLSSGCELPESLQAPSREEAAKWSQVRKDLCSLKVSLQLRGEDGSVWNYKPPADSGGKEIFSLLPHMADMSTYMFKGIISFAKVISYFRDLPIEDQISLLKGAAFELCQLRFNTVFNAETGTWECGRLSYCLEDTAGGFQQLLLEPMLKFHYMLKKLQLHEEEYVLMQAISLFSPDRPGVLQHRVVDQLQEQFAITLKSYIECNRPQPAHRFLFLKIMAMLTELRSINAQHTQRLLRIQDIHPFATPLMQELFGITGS
Thyrotropin-releasing hormone receptor (Homo sapiens), sequence (P34981 whole entry, looked up): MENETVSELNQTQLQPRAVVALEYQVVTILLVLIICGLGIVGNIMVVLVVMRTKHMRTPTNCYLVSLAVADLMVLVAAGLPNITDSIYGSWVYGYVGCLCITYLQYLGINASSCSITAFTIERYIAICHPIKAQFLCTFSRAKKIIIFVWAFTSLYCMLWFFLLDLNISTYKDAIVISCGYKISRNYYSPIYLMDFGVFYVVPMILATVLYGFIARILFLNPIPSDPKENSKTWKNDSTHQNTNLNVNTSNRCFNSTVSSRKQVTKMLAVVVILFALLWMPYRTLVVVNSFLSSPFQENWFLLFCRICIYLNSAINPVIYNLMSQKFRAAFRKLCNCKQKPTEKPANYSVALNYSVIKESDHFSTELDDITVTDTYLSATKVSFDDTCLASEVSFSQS
Nuclear receptor subfamily 1 group I member 2 (Rattus norvegicus), sequence (Q9R1A7 whole entry, looked up): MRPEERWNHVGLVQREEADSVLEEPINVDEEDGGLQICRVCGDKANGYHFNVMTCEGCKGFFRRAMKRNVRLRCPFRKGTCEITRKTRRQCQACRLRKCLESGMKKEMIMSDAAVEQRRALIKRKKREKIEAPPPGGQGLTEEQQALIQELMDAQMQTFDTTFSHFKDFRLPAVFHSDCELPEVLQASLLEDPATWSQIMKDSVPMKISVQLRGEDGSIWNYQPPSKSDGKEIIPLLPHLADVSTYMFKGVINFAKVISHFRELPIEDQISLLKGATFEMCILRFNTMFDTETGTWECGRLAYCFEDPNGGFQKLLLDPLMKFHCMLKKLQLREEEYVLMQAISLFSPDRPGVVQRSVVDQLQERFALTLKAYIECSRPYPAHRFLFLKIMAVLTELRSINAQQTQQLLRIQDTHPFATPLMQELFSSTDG

OP(O)c1ccccc1
inactive: outcome [1] | Potency [2] | Potency [3] | Potency [4] | Potency [5] | outcome [6] | outcome [7] | Potency [8] | outcome [9] | Potency [10] | outcome [11] | Potency [12] | outcome [13] | Potency [14] | Potency [15]

O=C(Cl)c1ccccc1
inactive: outcome [1] | Potency [2] | Potency [3] | Potency [4] | Potency [5] | outcome [6] | Potency [16] | outcome [7] | Potency [8] | outcome [9] | Potency [10] | outcome [11] | Potency [14] | Potency [15]

C=CC1(C)OC(=O)N(c2cc(Cl)cc(Cl)c2)C1=O (stereo not given)
active: Potency [4] 21.6 µM
inactive: outcome [1] | Potency [2] | Potency [3] | outcome [6] | Potency [16] | outcome [7] | Potency [8] | outcome [9] | Potency [10] | outcome [11] | Potency [12] | outcome [13] | Potency [14]
54.2 µM (active) and inactive: Potency [17]

CCC(C(N)=O)N1CCCC1=O (stereo not given)
inactive: outcome [1] | Potency [2] | Potency [3] | Potency [4] | Potency [5] | outcome [6] | Potency [16] | outcome [7] | Potency [8] | outcome [9] | Potency [10] | outcome [11] | outcome [13] | Potency [14] | Potency [15] | max activation [18] 4.65% | Potency [19] | Potency [20]

O=c1[nH]c2ccccc2n1C1CCNCC1
inactive: outcome [1] | Potency [2] | Potency [3] | Potency [4] | Potency [17] | outcome [6] | Potency [16] | outcome [7] | Potency [8] | outcome [9] | Potency [10] | outcome [11] | Potency [12] | outcome [13] | Potency [14] | Potency [15]

CCC1(c2ccccc2)C(=O)N(COC)C(=O)N(COC)C1=O
inactive: outcome [1] | Potency [2] | Potency [3] | Potency [4] | Potency [5] | outcome [6] | outcome [7] | Potency [8] | outcome [9] | Potency [10] | outcome [11] | Potency [12] | outcome [13] | Potency [14] | Potency [15] | max activation [18] 3%
active: Potency [19] 10 µM

Cc1cccc2sc3nncn3c12
active: Potency [15] 34.4 µM
inactive: outcome [1] | Potency [2] | Potency [3] | Potency [4] | Potency [17] | outcome [6] | Potency [16] | outcome [7] | Potency [8] | outcome [9] | Potency [10] | outcome [11] | Potency [12] | Potency [14]
